The source of these data is the supplement of paper PMC10849652.

About 7,900 targets were measured; listed, in parts, are those with a hit and a random draw of the rest. About 0.6% of all pairs of compound and target were hits. Unmarked numbers belong to inactive results.

Sequence of UniProt Q9NUN5 (Q9NUN5 whole entry, looked up): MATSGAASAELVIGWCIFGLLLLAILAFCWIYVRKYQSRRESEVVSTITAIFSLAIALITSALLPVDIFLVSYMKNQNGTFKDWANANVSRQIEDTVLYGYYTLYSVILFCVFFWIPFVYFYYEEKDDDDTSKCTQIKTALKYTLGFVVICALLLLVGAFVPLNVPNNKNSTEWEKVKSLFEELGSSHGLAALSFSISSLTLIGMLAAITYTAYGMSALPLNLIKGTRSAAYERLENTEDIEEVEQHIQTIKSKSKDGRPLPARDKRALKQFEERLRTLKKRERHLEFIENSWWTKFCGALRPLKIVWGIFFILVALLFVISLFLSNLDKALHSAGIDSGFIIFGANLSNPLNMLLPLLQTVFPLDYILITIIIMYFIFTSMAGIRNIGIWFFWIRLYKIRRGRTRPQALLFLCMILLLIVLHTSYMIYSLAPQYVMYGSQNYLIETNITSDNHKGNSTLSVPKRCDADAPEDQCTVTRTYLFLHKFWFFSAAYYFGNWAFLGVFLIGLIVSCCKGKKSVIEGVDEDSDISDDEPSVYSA
Sequence of UniProt P13473 (P13473 whole entry, looked up): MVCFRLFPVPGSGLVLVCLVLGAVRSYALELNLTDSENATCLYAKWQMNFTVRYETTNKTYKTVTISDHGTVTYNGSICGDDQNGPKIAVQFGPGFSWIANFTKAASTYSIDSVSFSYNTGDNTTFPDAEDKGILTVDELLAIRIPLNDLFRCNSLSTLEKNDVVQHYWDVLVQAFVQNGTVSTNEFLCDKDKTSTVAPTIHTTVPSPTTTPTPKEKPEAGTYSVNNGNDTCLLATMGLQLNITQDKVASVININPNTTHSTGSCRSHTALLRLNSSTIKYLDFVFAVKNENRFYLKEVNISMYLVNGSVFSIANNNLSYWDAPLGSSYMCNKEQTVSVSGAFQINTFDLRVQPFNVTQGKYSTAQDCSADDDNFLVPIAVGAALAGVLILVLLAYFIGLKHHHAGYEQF
Sequence of UniProt O94822 (O94822 whole entry, looked up): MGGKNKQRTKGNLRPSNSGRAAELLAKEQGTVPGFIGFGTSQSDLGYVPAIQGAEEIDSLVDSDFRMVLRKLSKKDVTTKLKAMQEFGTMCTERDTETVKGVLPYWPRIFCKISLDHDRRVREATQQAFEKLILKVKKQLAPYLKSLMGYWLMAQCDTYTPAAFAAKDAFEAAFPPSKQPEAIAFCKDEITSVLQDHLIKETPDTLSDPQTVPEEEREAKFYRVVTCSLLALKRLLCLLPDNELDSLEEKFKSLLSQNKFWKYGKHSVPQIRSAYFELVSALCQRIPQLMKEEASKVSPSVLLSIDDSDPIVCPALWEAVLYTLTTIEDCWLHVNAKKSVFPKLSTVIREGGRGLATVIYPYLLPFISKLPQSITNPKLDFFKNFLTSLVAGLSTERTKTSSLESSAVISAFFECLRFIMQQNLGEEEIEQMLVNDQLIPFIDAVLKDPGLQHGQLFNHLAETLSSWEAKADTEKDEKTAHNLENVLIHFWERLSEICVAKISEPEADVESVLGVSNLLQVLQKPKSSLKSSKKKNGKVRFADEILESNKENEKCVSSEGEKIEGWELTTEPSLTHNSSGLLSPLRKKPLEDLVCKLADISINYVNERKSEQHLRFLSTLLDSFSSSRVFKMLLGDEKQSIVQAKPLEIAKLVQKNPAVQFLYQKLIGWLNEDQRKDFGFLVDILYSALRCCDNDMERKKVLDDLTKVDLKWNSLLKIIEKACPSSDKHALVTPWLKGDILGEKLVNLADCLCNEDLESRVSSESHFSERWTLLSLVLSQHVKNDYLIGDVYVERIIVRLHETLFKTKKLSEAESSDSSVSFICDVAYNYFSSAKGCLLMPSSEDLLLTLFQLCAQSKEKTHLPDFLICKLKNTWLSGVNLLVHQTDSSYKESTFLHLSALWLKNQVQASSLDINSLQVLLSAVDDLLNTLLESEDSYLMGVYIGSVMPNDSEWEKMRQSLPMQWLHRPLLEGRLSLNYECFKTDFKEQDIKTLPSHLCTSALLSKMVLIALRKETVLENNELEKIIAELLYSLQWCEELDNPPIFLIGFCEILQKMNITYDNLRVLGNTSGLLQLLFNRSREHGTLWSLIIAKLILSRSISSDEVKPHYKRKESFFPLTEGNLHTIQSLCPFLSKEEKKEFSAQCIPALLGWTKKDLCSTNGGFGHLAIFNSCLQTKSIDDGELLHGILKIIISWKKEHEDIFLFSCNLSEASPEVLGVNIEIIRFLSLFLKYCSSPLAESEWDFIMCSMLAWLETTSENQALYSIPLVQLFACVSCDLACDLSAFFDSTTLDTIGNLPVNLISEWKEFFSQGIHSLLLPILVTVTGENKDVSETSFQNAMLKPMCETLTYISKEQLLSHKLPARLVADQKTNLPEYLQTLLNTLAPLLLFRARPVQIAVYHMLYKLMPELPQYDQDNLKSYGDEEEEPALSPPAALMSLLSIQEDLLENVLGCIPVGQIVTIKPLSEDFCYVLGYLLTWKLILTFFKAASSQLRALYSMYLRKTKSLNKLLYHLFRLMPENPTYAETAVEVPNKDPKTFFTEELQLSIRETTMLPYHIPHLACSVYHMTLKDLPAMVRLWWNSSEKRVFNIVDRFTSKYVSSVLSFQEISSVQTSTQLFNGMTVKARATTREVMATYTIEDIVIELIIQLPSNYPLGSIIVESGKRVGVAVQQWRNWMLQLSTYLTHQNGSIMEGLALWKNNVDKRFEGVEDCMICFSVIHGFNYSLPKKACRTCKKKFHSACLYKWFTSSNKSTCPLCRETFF
Sequence of UniProt P49441 (P49441 whole entry, looked up): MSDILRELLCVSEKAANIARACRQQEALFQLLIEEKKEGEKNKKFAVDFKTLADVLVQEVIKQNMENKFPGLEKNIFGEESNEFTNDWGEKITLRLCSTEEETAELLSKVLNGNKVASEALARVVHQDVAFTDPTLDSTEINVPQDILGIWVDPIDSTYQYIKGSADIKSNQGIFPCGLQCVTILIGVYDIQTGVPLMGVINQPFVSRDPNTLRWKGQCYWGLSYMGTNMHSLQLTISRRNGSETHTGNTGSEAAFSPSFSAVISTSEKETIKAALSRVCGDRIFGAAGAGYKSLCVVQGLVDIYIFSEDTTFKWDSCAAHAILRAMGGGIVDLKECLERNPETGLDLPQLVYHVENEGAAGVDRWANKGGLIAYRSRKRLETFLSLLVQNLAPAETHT
Sequence of UniProt Q96P70 (Q96P70 whole entry, looked up): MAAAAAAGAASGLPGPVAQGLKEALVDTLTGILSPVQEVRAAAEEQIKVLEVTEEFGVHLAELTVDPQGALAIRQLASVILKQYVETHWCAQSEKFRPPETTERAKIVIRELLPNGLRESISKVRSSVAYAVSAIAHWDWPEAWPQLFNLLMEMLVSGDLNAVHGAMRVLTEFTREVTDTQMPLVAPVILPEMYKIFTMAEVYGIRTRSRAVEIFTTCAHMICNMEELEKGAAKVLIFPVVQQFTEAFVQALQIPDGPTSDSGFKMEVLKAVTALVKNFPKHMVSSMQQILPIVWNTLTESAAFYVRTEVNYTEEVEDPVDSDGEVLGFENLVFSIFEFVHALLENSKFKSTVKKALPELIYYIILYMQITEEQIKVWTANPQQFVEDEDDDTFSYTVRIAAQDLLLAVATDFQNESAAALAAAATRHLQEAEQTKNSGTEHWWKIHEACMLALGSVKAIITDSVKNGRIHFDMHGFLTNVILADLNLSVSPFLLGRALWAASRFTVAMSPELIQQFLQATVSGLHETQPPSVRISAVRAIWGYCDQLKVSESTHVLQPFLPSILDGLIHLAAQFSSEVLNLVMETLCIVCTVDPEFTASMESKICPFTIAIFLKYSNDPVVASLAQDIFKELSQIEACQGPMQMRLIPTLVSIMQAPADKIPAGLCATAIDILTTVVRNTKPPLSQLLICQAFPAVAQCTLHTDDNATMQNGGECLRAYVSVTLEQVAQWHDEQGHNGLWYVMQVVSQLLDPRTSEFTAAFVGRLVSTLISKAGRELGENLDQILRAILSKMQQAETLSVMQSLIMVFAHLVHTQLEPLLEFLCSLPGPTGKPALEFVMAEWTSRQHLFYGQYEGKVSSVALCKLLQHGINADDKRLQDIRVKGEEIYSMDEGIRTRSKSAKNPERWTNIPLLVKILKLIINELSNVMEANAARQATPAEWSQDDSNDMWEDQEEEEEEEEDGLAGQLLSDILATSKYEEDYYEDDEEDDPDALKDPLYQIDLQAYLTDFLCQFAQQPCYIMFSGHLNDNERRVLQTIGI
Sequence of UniProt Q14681 (Q14681 whole entry, looked up): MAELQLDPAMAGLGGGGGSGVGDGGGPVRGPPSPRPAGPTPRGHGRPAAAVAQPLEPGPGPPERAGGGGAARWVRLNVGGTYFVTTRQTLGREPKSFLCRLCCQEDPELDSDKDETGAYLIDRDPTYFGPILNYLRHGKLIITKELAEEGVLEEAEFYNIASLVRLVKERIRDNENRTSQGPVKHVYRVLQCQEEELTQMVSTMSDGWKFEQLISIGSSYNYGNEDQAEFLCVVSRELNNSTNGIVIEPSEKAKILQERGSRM
Sequence of UniProt Q13418 (Q13418 whole entry, looked up): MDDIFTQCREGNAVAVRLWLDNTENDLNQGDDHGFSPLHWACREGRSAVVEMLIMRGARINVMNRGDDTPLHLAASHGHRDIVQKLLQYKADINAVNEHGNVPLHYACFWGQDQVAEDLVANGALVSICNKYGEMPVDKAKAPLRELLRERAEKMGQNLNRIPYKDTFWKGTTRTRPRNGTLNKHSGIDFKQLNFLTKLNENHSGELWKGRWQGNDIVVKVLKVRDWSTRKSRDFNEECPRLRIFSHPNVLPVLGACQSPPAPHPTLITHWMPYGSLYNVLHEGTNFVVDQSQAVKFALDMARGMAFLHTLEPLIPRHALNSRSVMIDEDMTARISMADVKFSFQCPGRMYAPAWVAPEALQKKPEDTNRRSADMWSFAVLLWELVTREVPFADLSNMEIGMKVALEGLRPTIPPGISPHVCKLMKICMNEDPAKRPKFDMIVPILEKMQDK
Sequence of UniProt Q5XKP0 (Q5XKP0 whole entry, looked up): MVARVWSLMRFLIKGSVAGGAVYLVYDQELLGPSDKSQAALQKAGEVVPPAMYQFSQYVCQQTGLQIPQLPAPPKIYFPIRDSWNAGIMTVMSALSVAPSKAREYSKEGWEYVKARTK

Compound in this assay: Nc1ccccc1NC(=O)c1ccc(CNC(=O)OCc2cccnc2)cc1 [entinostat]
Nature of the assay: log2 fold change, soluble protein after heating vs DMSO (PISA); higher = thermal stabilisation; K562 cells, 10 uM, 30 min; active = over 0.2 and 3.5 SD of the protein, either way, in both replicates (recomputed). A digest of the protocol:
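Aliquots of K562 cells (2×10^6 cells/mL) treated with 10 μM compound for 30 min were heated for 3 min over 48°C-58°C. After pooling and extraction in PBS with 0.5% NP-40 at 4°C, soluble protein from a 21,000xg, 90 min spin was quantified by TMTpro 16plex LC-MS/MS with channel sums equalised. Thermal stability is expressed against control samples, from duplicates, as a log2 fold change.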
As to LMNA (UniProt P02545), the log2 fold change is -0.004.
Next, MAP4 (UniProt E7EVA0): -0.096; LMBRD1 (UniProt Q9NUN5): 0.099; MFSD11 (UniProt O43934): -0.112.
The result for KLHL18 (UniProt O94889) reads -0.045.
On to L2HGDH (UniProt Q9H9P8), for which the log2 fold change was -0.012.
With INPP1 (UniProt P49441), the log2 fold change was -0.089.
The result for MAPKAPK2 (UniProt P49137) reads 0.018.
Next, LRRFIP1 (UniProt Q32MZ4): -0.042; LTN1 isoform 3 (UniProt O94822): 0.056; MARK3 (UniProt P27448): 0.064.
The result for MICOS13 (UniProt Q5XKP0) reads 0.041; that for MAP1LC3B2 (UniProt A6NCE7), 0.012.
For the target MFSD1 isoform 6 (UniProt Q9H3U5), the log2 fold change was -0.019.
The result for KPNA6 (UniProt O60684) reads 0.051; that for LPIN1 isoform 7 (UniProt Q14693), -0.027; that for LAMP2 (UniProt P13473), -0.045.
As for MCCC2 (UniProt Q9HCC0), the log2 fold change is 0.005.
With MED17 (UniProt Q9NVC6), the log2 fold change is -0.128.
On to IPO9 (UniProt Q96P70), for which the log2 fold change was 0.022.
Next, KCTD2 (UniProt Q14681): -0.35; MCL1 (UniProt Q07820): 0.072; ILK (UniProt Q13418): -0.149.
